Source: PubChem (National Center for Advancing Translational Sciences (NCATS))
VDR inhibitor: blocks the human vitamin D receptor; Potency, µM, hits mostly inhibitors; VDR-SRC2-3 peptide fluorescence polarization, 2 h; 400,000 tested, 0.93% active; P11473
Target sequence (P11473 whole entry, looked up): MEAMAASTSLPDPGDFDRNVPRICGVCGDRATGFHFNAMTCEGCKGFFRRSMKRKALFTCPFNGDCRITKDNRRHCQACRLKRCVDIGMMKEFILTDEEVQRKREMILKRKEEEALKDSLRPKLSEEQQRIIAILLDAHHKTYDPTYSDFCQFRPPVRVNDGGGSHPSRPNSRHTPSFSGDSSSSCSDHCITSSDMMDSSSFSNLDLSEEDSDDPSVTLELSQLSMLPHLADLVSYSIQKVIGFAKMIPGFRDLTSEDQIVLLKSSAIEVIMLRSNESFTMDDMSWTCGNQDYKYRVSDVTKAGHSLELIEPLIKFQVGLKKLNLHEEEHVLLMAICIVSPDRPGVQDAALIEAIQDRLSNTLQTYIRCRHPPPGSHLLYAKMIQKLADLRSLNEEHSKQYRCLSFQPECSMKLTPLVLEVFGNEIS
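Compounds are added to VDR with labelled SRC2-3 coactivator peptide and held 2 h at room temperature. Inhibition of the VDR–peptide interaction is then read as a change in fluorescence polarization.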
CCT chaperon mod: modulators of cytosolic chaperonin (CCT/TRiC) activity; AID 651819; activity change, % (concentration not given with the values), hits read low; 360,000 tested, 0.3% active; purified chaperonin ATPase assay, HTRF ADP detection, 30 min; in the data active = activity change below about -30%
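Enzyme 40 or 20 nM (batch-dependent) in Tris pH 7.4/KCl/MgCl2/DTT; cpd 76 uM single point; ATP 10 uM; 30 min 37 °C; Transcreener ADP HTRF detection, 30 min RT; ratio 665/615.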
Sfp PPTase inh: blocks B. subtilis Sfp PPTase activity | Biochemical Sfp PPTase activity, qHTS | Potency, µM, most hits filed as inhibitors | 310,000 tested, 3.5% active;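 note: the enzyme is Sfp with the accession as filed and its product quenches rhodamine fluorescence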
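Reaction rates are the 30-min fluorescence difference (ex 525, em 598 nm) in wells containing 15 nM Sfp, 5 uM rhodamine-CoA and 12.5 uM BHQ-2-YbbR at pH 7.6 with 10 mM MgCl2.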
MmCpn inh: inhibitors of Methanococcus maripaludis chaperonin TRiC (MmCpn); purified Mm-Cpn ATPase, ADP Transcreener TR-FRET; Potency, µM (doses to about 76.9 µM), hits mostly inhibitors; 330,000 tested, 0.031% active; note: nearly all actives have a fitted effect of over 80% in size
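TR-FRET (320 nm excitation; 590 and 665 nm emission) reports ADP made from 10 uM ATP by 25 nM enzyme; compounds were preincubated 10 min, reaction run 30 min, both at 37°C.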
PLK1 PBD block: PLK1 (human) polo-box domain binding inhibition | P53350 | Plk1 PBD binding of FITC phosphopeptide, fluorescence polarization | Potency, µM, hits mostly inhibitors | 360,000 tested, 2.8% active | AID 720504; note: series mostly up to about 57 µM; nearly all actives have a fitted effect of over 65% in size
G9a inh: blocks human histone lysine methyltransferase G9a; Potency, µM (top dose mostly 102 µM), hits mostly inhibitors; G9a H3K9 monomethylation, AlphaScreen, 2 h; Q96KQ7; 350,000 tested, 8.8% active; note: nearly all actives have a fitted effect of over 75% in size
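Using a bead-based AlphaScreen, monomethylated H3K9 product from 2 h room-temperature reactions (G9a 20 nM, peptide 500 nM, SAM 20 uM) was detected with 0.5 ug/mL rabbit anti-H3K9me1 antibody.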
Each line names hits and unclear results; the compound was inactive in the other large screens. The list is not random: actives were taken first. Their share in the collection is about 10%. Unless noted, calls come from the whole dose curve; as a rule, active = well fitted curve in the direction sought with a large enough effect; inconclusive = small, poorly fitted or top-dose-only effect, or another doubt; inactive = no such curve, though single readings can be large; an effect the other way counts as inactive or inconclusive.

CN(C)c1ccc(N=c2sc3ccccc3n2C)cc1	G9a inh inconclusive
COc1ccc(CN2CCN(Cc3ccc4cc(F)ccc4n3)CC2CCO)c(C)c1C (stereo unspecified)	G9a inh 50.1µM
Cc1ccc(C2CC(=O)C=C(NCC(C)C)C2)cc1 (stereo unspecified)	VDR inhibitor inconclusive, PLK1 PBD block 27µM
COc1cccc(-n2cc(C(=O)Nc3ccccc3C(N)=O)c3ccccc3c2=O)c1	none (no result: CCT chaperon mod, Sfp PPTase inh, MmCpn inh, PLK1 PBD block)
CCOC(=O)c1c(NC(=O)COC(=O)/C=C/c2ccco2)sc2c1CC(C)(C)NC2(C)C	G9a inh 16µM (no result: Sfp PPTase inh)
S=c1[nH]nc(Cn2nnc3ccccc32)n1-c1ccc(Cl)cc1	G9a inh 11µM
COc1ccc(/C=N/n2c(-c3cccs3)n[nH]c2=S)cc1	G9a inh inconclusive
Cc1cc(NC(=O)COc2ccc(C)c(C)c2)no1	VDR inhibitor inconclusive
C=CCn1c(-c2cccc3ccccc23)n[nH]c1=S	G9a inh inconclusive
[O-]/C(=C(\C(=S)Nc1cccc2ccccc12)[n+]1ccccc1)c1ccc(Cl)s1	G9a inh inconclusive
CCN(CC)S(=O)(=O)c1cccc(-c2n[nH]c(=S)n2/N=C/c2ccc(Br)cc2)c1	PLK1 PBD block 21.2µM, G9a inh inconclusive
CCCCOc1ccc(C(=O)NNC(=O)C2C3C=CC(C3)C2C(=O)O)cc1 (stereo unspecified)	Sfp PPTase inh 44.7µM (no result: G9a inh)
Cc1ccc(/C=N/Nc2cccc3cccnc23)c(O)c1	Sfp PPTase inh 44.7µM, G9a inh 17.8µM
CNS(=O)(=O)c1cn(CC(=O)N2CCN(c3ccccc3F)CC2)cc1S(=O)(=O)NC	G9a inh inconclusive (no result: CCT chaperon mod, Sfp PPTase inh, MmCpn inh, PLK1 PBD block)
Cc1cc(C)cc(NC(=S)/C(=C(\[O-])c2ccc(Cl)s2)[n+]2cccc(C)c2)c1	PLK1 PBD block inconclusive, G9a inh 45µM
Cc1nnc(NC(=O)CSc2nnc(CCc3nc4ccccc4[nH]3)n2C)s1	none
O=C(Sc1nnc(-c2ccccc2)o1)N1c2ccccc2Sc2ccccc21	MmCpn inh inconclusive, PLK1 PBD block 67µM, G9a inh 8.91µM
CC(C)(C)c1cc[n+](/C(C(=S)NC2CC2)=C(/[O-])c2ccc(Cl)s2)cc1	VDR inhibitor inconclusive, Sfp PPTase inh 56µM, G9a inh 10µM
COc1ccccc1NC(=S)N(Cc1ccc(C(=O)O)cc1)Cc1ccc(OC)c(OC)c1	G9a inh inconclusive
C[C@H](NCc1ccccc1)c1ccccc1	none (no result: CCT chaperon mod, MmCpn inh, PLK1 PBD block, G9a inh)
CCOc1ccc(NC(=O)NCCn2nnc3cc(S(=O)(=O)N(C)C)ccc32)cc1	none (no result: CCT chaperon mod, Sfp PPTase inh, MmCpn inh, PLK1 PBD block)
CC(C)(C)c1ccccc1OCCCCCn1ccnc1	Sfp PPTase inh 56µM, PLK1 PBD block inconclusive, G9a inh inconclusive
COC(=O)CC1Oc2ccc(C)cc2-n2cc(-c3ccc(F)cc3)nc21 (stereo unspecified)	none (no result: CCT chaperon mod, Sfp PPTase inh, MmCpn inh, PLK1 PBD block)
O=C(CCS(=O)(=O)c1ccccc1)Nc1nc2c(s1)COc1ccccc1-2	G9a inh 50µM
O=C(CC1SC(=Nc2ccccc2)N(CCCO)C1=O)Nc1ccc(Cl)cc1 (stereo unspecified)	none
O=C(O)c1ccccc1O[C@@H]1O[C@H](C(=O)O)[C@@H](O)[C@H](O)[C@H]1O	none (no result: CCT chaperon mod, MmCpn inh, PLK1 PBD block, G9a inh)
O=C(CC1N=C2c3ccccc3N=C(SCC(=O)Nc3cccc(C(F)(F)F)c3)N2C1=O)NCc1cccs1 (stereo unspecified)	none (no result: CCT chaperon mod, Sfp PPTase inh, MmCpn inh, PLK1 PBD block)
CCC/C(=N/NC(=O)c1nnn(-c2nonc2N)c1CN1CCCCC1)c1ccccc1	PLK1 PBD block 26.7µM (no result: Sfp PPTase inh, MmCpn inh, G9a inh)
COc1ccc(N2CCN(C(c3ccccc3)c3nnnn3Cc3ccccc3)CC2)cc1 (stereo unspecified)	none (no result: CCT chaperon mod, Sfp PPTase inh, MmCpn inh, PLK1 PBD block, G9a inh)
COc1cccc(CNC(=O)Cn2nc(N3CCN(c4ccccc4OC)CC3)ccc2=O)c1	none (no result: CCT chaperon mod, Sfp PPTase inh, MmCpn inh, PLK1 PBD block)
N#C/C(=C\c1ccc(O)c(Br)c1)C(=O)NCc1ccccc1	none (no result: G9a inh)
Cc1cc(C)c(C)c(OCCCn2ccnc2)c1	G9a inh 8.9µM
O=C(NC(=S)N1CCCCCC1)c1ccccc1Cl	none
Cn1c2c(c(=O)n(C)c1=O)C(c1ccccc1F)C(C#N)=C(N)O2 (stereo unspecified)	PLK1 PBD block inconclusive, G9a inh 16µM
Cc1ccc(-c2nn(-c3ccccc3)cc2C=O)o1	Sfp PPTase inh 40µM, G9a inh 40µM
CCOC(=O)C1CCCCN1Cc1ccc(OC)c(OC)c1 (stereo unspecified)	G9a inh 31.6µM
